Laboratory results: PubChem BioAssay (EPA / NIEHS)
Records with an inconclusive call do not appear. The source made the active and inactive calls. How the source made its calls, unless noted: active means hit-call score of the fitted dose curve at least 0.9, where 1 is the maximum; inactive means score below 0.9.

Legend:
[1] = ACEA_ER_80hr: ACEA Biosciences xCELLigence Real-Time Cell Analysis on Estrogen Receptor Agonism for Proliferation (AID 2282667; active means hit-call score of the fitted dose curve at least 0.9, where 1 is the maximum); details: T47D proliferation, impedance (xCELLigence), 80 h
In short: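 Real-time electrical impedance tracked growth of the human breast line T47D, with the 80 h post-dosing value used. Dosing spanned eight 1:4 steps down from a 100 uM final top concentration, run in duplicate.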

[2] = APR_HepG2_CellCycleArrest_24hr: Apredica 24-hour HepG2 Assay for Cell Cycle Arrest (AID 2282905); details: imaging, actives raise or lower the signal;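 further: cell cycle arrest scored as ratio of 2N to 4N nuclear DNA content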
In short: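 HepG2 cells were exposed to compounds at 0.39–200 uM (ten concentrations, duplicate) in 0.5% v/v DMSO for 24 hr. After formaldehyde fixation and Triton permeabilization, Hoechst 33342-stained nuclei were imaged at 20x; DNA content was quantified, with bidirectional fitting against DMSO.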

[3] = APR_HepG2_NuclearSize_24hr: Apredica 24-hour HepG2 Assay for Nuclear Size (AID 2282907); details: high-content imaging, actives raise or lower the signal
In short: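 HepG2 human liver cells were exposed for 24 hr to compounds at 0.39–200 uM (ten concentrations, duplicate) in 0.5% v/v DMSO. They were then formaldehyde-fixed, Triton-permeabilized and Hoechst 33342-stained, and nuclear diameter was imaged at 20x. Bidirectional fits were made against DMSO.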

[4] = APR_HepG2_CellLoss_24hr: Apredica 24-hour HepG2 Assay for Cell Loss (AID 2282908); details: high-content imaging;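 on AC50: fit in both directions so a hit may be cell loss or gain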
In short: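 Compounds were tested at 0.39–200 uM in duplicate with 0.5% v/v DMSO final. Cells were then fixed in 3.7% formaldehyde, Hoechst 33342 nuclei were imaged at 20x by HCS, and cell number was fitted bidirectionally against DMSO.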

[5] = APR_HepG2_MicrotubuleCSK_24hr: Apredica 24-hour HepG2 Assay for Microtubule CSK Stabilty (AID 2282909); details: HepG2 microtubule cytoskeleton imaging, actives raise or lower the signal
In short: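 HepG2 cells exposed 24 h to compounds at 0.39–200 uM (duplicate, 0.5% v/v DMSO final), then fixed, permeabilized and immunostained for alpha-tubulin with Hoechst 33342. Cytoskeleton imaged at 20x; bidirectional fit versus DMSO baseline.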

[6] = APR_HepG2_MitoticArrest_24hr: Apredica 24-hour HepG2 Assay for Mitotic Arrest (AID 2282910); details: high-content imaging, actives raise or lower the signal
In short: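 HepG2 cells, 24 h exposure at 0.39-200 uM (10 concentrations, duplicate, 0.5% DMSO). Fixed, stained for phospho-histone H3 with Hoechst; imaged by high-content microscopy, bidirectional fit versus DMSO.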

[7] = APR_HepG2_MitoMembPot_24hr: Apredica 24-hour HepG2 Assay for Mitochondrial Membrane Potential (AID 2282911); details: imaging, actives raise or lower the signal
In short: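 Cells are dosed for 24 hr across 0.39 to 200 uM with solvent held at 0.5% DMSO. They are then stained with 250 nM MitoTracker Red CMXRos for 30 min, fixed in 3.7% formaldehyde and imaged.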

[8] = APR_HepG2_MitoMass_24hr: Apredica 24-hour HepG2 Assay for Mitochondrial Mass (AID 2282912); details: high-content imaging, actives raise or lower the signal
In short: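 Human HepG2 liver cells were exposed for 24 hr to compounds at 0.39–200 uM (duplicates, 0.5% v/v DMSO final). They were stained live with 250 nM MitoTracker Red CMXRos for 30 min, fixed in 3.7% formaldehyde, and imaged by HCS fluorescence; signals were fitted bidirectionally against DMSO.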

[9] = APR_HepG2_p53Act_24hr: Apredica 24-hour HepG2 Assay for p53 Activation (AID 2282913); details: high-content imaging, actives raise or lower the signal;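 further: p53 protein immunofluorescence averaged per cell in HepG2 with Hoechst nuclei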
In short: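 Human HepG2 liver cells; 24 hr cpd treatment, 0.39–200 uM, 0.5% DMSO final. Fixed in 3.7% formaldehyde, permeabilized with 0.5% Triton X-100, stained with anti-p53/Cy5 plus Hoechst 33342. Six images per well at 20x; gain or loss vs DMSO.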

[10] = APR_HepG2_CellCycleArrest_72hr: Apredica 72-hour HepG2 Assay for Cell Cycle Arrest (AID 2282914); details: high-content imaging, actives raise or lower the signal
In short: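 Read-out is Hoechst-stained nuclear DNA content measured by automated fluorescence imaging (20x, six images per well), fitted in both directions relative to DMSO. Human HepG2 liver cells received 0.39–200 uM compound for 72 hr at 0.5% v/v DMSO.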

[11] = APR_HepG2_CellLoss_72hr: Apredica 72-hour HepG2 Assay for Cell Loss (AID 2282915); details: high-content imaging
In short: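 HepG2 cells exposed 72 h to compound at 0.39–200 uM (10 concentrations, duplicate) in 0.5% DMSO. Fixed with 3.7% formaldehyde and Hoechst 33342-stained. Imaged at 20x; nuclear count gives cell number, fitted bidirectionally versus DMSO.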

[12] = APR_HepG2_P-H2AX_72hr: Apredica 72-hour HepG2 Assay for H2AX Phosphorylation (AID 2282916); details: imaging, actives raise or lower the signal;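 further: phospho-histone H2A.x immunostain intensity per cell marking DNA damage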
In short: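 HepG2 human liver cells were exposed for 72 hr to compounds at 0.39–200 uM (10 concentrations, duplicate per plate) in 0.5% v/v DMSO. Fixed, permeabilized cells were immunolabeled for phospho-histone H2A.x with Hoechst 33342 and imaged by HCS fluorescence; bidirectional fit versus DMSO.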

[13] = APR_HepG2_MitoMembPot_72hr: Apredica 72-hour HepG2 Assay for Mitochondrial Membrane Potential (AID 2282917); details: imaging, actives raise or lower the signal
In short: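 HepG2 cells dosed 72 hr with compound at 0.39–200 uM in duplicate, 0.5% v/v DMSO final. Mitochondria stained with 250 nM MitoTracker Red CMXRos for 30 min before formaldehyde fixation, imaged by high-content fluorescence; bidirectional fit versus DMSO.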

[14] = APR_HepG2_MitoticArrest_72hr: Apredica 72-hour HepG2 Assay for Mitotic Arrest (AID 2282918); details: high-content imaging, actives raise or lower the signal
In short: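 Read-out is phospho-histone H3 immunofluorescence with Hoechst nuclear segmentation, imaged at 20x. Human HepG2 liver cells received ten concentrations (0.39–200 uM, final DMSO 0.5% v/v) for 72 hr before fixation. Gain or loss of signal was fitted relative to DMSO.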

[15] = APR_HepG2_MicrotubuleCSK_72hr: Apredica 72-hour HepG2 Assay for Microtubule CSK Stabilty (AID 2282919); details: HepG2 microtubule cytoskeleton, high-content imaging, actives raise or lower the signal
In short: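 HepG2 cells were exposed 72 hr to compound at 0.39–200 uM in duplicate (0.5% DMSO final), then fixed and permeabilized. Alpha-tubulin immunofluorescence was imaged by high-content microscopy, with bidirectional fitting against DMSO and taxol as positive control.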

[16] = APR_HepG2_P-H2AX_24hr: Apredica 24-hour HepG2 Assay for H2AX Phosphorylation (AID 2282920); details: high-content imaging, actives raise or lower the signal
In short: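 HepG2, 24 hr, cpd 0.39–200 uM (10 conc, duplicate), DMSO 0.5% v/v final. Fix 3.7% formaldehyde, Triton X-100 permeabilize, anti-phospho-H2A.x 1:200 + Hoechst 2 ug/mL. Imaged, bidirectional fit vs DMSO.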

[17] = APR_HepG2_StressKinase_72hr: Apredica 72-hour HepG2 Assay for Stress Kinase (AID 2282921); details: HepG2 stress kinase (phospho-c-Jun) imaging, actives raise or lower the signal
In short: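 Cells were exposed for 72 h to ten concentrations (0.39–200 uM, duplicate) at 0.5% v/v DMSO final, then fixed with 3.7% formaldehyde, permeabilized and immunostained for phospho-c-Jun (Cy3 secondary) with Hoechst nuclear counterstain.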

[18] = APR_HepG2_StressKinase_24hr: Apredica 24-hour HepG2 Assay for Stress Kinase (AID 2282922); details: HepG2 stress kinase (phospho-c-Jun) imaging, actives raise or lower the signal
In short: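 HepG2 cells exposed 24 h to 0.39–200 uM compound in duplicate (0.5% v/v DMSO final). Cells fixed in 3.7% formaldehyde, permeabilized and immunostained for phospho-c-Jun; read by high-content fluorescence imaging, fitted bidirectionally against DMSO.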

[19] = APR_HepG2_p53Act_72hr: Apredica 72-hour HepG2 Assay for p53 Activation (AID 2282923); details: high-content imaging, actives raise or lower the signal;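 further: average cellular p53 protein immunofluorescence intensity in HepG2 cells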
In short: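 Cells were dosed for 72 hr with compounds at 0.39–200 uM in duplicate (final DMSO 0.5% v/v), then fixed in 3.7% formaldehyde, permeabilized with Triton X-100 and immunostained for p53 (Cy5) with Hoechst 33342 nuclear counterstain.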

[20] = APR_HepG2_MitoMass_72hr: Apredica 72-hour HepG2 Assay for Mitochondrial Mass (AID 2282924); details: high-content imaging, actives raise or lower the signal;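 further: MitoTracker Red CMXRos stain intensity per cell imaged as mitochondrial mass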
In short: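 HepG2 cells dosed 72 hr at 0.39–200 uM (0.5% DMSO), in duplicate. MitoTracker Red CMXRos 250 nM loaded 30 min before formaldehyde fixation; high-content fluorescence imaging, bidirectional fit versus DMSO.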

Measured: AC50

Cc1cc(NC(=O)C(=O)O)cc(C)c1Oc1ccc(O)c2c1CCC2
inactive: all assays above

CCCCCCCCCCCCCCCC
inactive: all assays above

CCCCC(CC)COC(=O)CC(C(=O)OCC(CC)CCCC)S(=O)(=O)O (stereo not drawn)
active: [4] 126 µM | [6] 105 µM | [9] 104 µM | [11] 141 µM | [12] 108 µM | [13] 112 µM | [14] 80.8 µM | [16] 102 µM
not listed: [10] | [15] | [19]
inactive: all other assays above

O=C(N[C@@H](Cc1ccccc1)[C@@H](O)C(=O)N1C[C@@H](O)[C@@H](O)C1)c1cc2cc(Cl)ccc2[nH]1
active: [7] 86.4 µM | [11] 104 µM | [12] 107 µM | [13] 97.2 µM | [14] 108 µM
not listed: [10] | [19]
inactive: all other assays above

COc1cc(-c2nc(NC(=O)c3cc4cc(C)cc(C)c4n3CC(=O)O)sc2CCC2CCCCC2)c(OC)cc1Cl
inactive: [1] | [12] | [13] | [17] | [19]
active: [2] 38.6 µM | [3] 61.4 µM | [4] 29.3 µM | [5] 26.5 µM | [6] 35.1 µM | [7] 15 µM | [8] 14.4 µM | [9] 43.4 µM | [11] 26.4 µM | [14] 41.1 µM | [16] 38.9 µM | [18] 48.8 µM | [20] 78.6 µM

CC(=O)Oc1ccccc1C(=O)O
not listed: [10]
inactive: all other assays above

COC(=O)c1ccc(O)cc1
not listed: [10] | [19]
inactive: all other assays above

COc1ccc2c(c1)c(CC(=O)O)c(C)n2C(=O)c1ccc(Cl)cc1
active: [2] 76.4 µM
not listed: [10] | [19]
inactive: all other assays above

Cc1ccc(C)c(O)c1C
active: [11] 12.4 µM | [14] 13.4 µM | [20] 9.74 µM
not listed: [10] | [15] | [19]
inactive: all other assays above

O=C(O)CCCCC(=O)O
not listed: [1]
inactive: all other assays above

C=CCc1ccc(O)c(OC)c1
active: [13] 68.6 µM
not listed: [1]
inactive: all other assays above

Cc1nc(C)nc(N2C[C@@H](C)N(c3ccnc([C@@H](C)O)n3)[C@@H](C)C2)n1
not listed: [10]
inactive: all other assays above

CC1(C)NC(=O)NC1=O
not listed: [1] | [19]
inactive: all other assays above

FC(F)(F)C(F)(F)C(F)(F)C(F)(F)C(F)(F)C(F)(F)CCI
not listed: [10] | [19]
inactive: all other assays above
